In all, about 310,000 compounds went through this assay and about 14,000 (4.5%) showed an effect of 50% or more. Effects have a minus sign here. The sample as a whole holds a higher share of strong results than the screen did.
target: human ether-à-go-go-related gene (hERG) potassium channel (human, UniProt Q12809); assay: primary screen, population patch clamp on CHO cells stably expressing hERG; higher = less effect of the substance
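Note: peak tail current of the secondary pulse compared with the same well before compound.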

Sequence of human ether-à-go-go-related gene (hERG) potassium channel (Q12809 whole entry, looked up): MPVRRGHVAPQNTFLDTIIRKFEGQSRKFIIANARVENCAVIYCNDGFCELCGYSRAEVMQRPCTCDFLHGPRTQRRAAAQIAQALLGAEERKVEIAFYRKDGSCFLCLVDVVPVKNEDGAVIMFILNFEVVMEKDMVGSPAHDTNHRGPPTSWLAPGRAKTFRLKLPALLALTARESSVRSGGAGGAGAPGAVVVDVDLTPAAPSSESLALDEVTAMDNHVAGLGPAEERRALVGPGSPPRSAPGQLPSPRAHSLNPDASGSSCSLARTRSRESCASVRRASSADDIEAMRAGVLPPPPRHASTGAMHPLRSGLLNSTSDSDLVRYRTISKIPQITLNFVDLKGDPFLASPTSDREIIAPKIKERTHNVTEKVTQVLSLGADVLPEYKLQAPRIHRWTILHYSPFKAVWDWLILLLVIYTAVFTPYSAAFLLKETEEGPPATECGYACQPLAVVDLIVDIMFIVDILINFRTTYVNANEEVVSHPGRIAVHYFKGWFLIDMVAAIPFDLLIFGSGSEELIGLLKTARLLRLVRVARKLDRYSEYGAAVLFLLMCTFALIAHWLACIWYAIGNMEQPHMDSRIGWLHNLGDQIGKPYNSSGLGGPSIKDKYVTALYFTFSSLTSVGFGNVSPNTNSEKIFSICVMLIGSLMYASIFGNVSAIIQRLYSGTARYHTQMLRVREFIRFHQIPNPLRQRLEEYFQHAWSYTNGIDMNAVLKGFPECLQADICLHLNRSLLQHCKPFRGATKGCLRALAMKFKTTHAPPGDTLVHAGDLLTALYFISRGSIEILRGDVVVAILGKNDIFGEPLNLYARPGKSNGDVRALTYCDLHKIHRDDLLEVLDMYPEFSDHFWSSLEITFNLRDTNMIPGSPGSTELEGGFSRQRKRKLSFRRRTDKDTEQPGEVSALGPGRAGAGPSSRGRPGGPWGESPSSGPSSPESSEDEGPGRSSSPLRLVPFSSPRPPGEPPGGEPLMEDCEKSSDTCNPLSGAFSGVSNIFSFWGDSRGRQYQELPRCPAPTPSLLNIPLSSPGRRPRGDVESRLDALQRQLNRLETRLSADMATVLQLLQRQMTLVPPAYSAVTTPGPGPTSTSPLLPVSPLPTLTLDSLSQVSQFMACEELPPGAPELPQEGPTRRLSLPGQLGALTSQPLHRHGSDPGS

Q: Which “hERG current change (%, negative = inhibition) at 10uM” value does the source give for `CC(Cc1ccccc1)NC(=O)/C=C/c1ccc(Cl)cc1` (stereo not shown) here?
A: -11.7%

Q: With `Cc1ccc(-c2cc(C(F)(F)F)n3nc(C(=O)NCCCn4ccnc4)cc3n2)cc1C` as the compound, how does the “hERG current change (%, negative = inhibition) at 10uM” value read?
A: -20.6%

Q: For `Cc1ccc(-c2nc3nc4ccccc4nc3n2Cc2ccco2)cc1`, which “hERG current change (%, negative = inhibition) at 10uM” value is on record?
A: -18.7%

Q: Which “hERG current change (%, negative = inhibition) at 10uM” value does the source give for `O=C(Nc1ccc(Cl)c([N+](=O)[O-])c1)c1ccc(NCCCN2CCOCC2)c([N+](=O)[O-])c1` here?
A: -10.2%

Q: Which “hERG current change (%, negative = inhibition) at 10uM” value does the source give for `CCOc1ccc(C(Nc2ccc(C)cc2)P2(=O)OCC(C)(C)CO2)cc1` (stereo not shown) here?
A: 4.67%

Q: `O=C(Nc1ccc2oc(=O)ccc2c1)c1cc([N+](=O)[O-])ccc1N1CCOCC1` was tested. Which “hERG current change (%, negative = inhibition) at 10uM” value did it give?
A: -41.8%

Q: `Cc1cccc(OCC(=O)Nc2ccc(NC(=O)c3ccco3)c(C)c2)c1` was tested. Which “hERG current change (%, negative = inhibition) at 10uM” value did it give?
A: -15.3%

Q: `O=C(O)C(Cc1c[nH]c2ccccc12)NS(=O)(=O)c1ccc(Br)cc1` (stereo not shown) was tested. Which “hERG current change (%, negative = inhibition) at 10uM” value did it give?
A: 8.36%

Q: How did the “hERG current change (%, negative = inhibition) at 10uM” value turn out when `CC1CCCCC1N1CCN(C(=O)c2cccc(F)c2)CC1.O=C(O)C(=O)O` (stereo not shown) was run?
A: -17.5%

Q: For `Cc1cccn2c(=O)c(/C=C(\C#N)C(=O)NCc3ccccc3)c(N3CCC(C(N)=O)CC3)nc12`, which “hERG current change (%, negative = inhibition) at 10uM” value is on record?
A: -29.1%

Q: With `C/C(=N/Nc1nc(C)cc(C)n1)c1ccc(Br)cc1` as the compound, how does the “hERG current change (%, negative = inhibition) at 10uM” value read?
A: -14.9%

Q: With `COc1ccccc1C(=O)NNC(=O)c1ccccc1Br` as the compound, how does the “hERG current change (%, negative = inhibition) at 10uM” value read?
A: 23%

Q: How did the “hERG current change (%, negative = inhibition) at 10uM” value turn out when `C/C(=N\NC(=O)c1ccc(F)cc1)c1cccc(NC(=O)c2cccc(F)c2)c1` was run?
A: 21.3%

Q: How did the “hERG current change (%, negative = inhibition) at 10uM” value turn out when `CCN(CC)CCCNC(=O)CN1N=C(c2ccc(OC)cc2)CCC1=O` was run?
A: 14.5%

Q: `COc1cc(O)c(C(CCN2CCCCC2)c2ccc3c(c2)OCO3)c(OC)c1` (stereo not shown) was tested. Which “hERG current change (%, negative = inhibition) at 10uM” value did it give?
A: -78.3%

Q: For `O=C(CSc1nncn1-c1cccnc1)N(c1ccccc1)c1ccccc1`, which “hERG current change (%, negative = inhibition) at 10uM” value is on record?
A: 4.28%

Q: For `O=Cc1cccc(Oc2ccc([N+](=O)[O-])cc2[N+](=O)[O-])c1`, which “hERG current change (%, negative = inhibition) at 10uM” value is on record?
A: -55%

Q: `O=S(=O)(c1ccc(Br)cc1)N1CCN=C1SCc1cccc(F)c1` was tested. Which “hERG current change (%, negative = inhibition) at 10uM” value did it give?
A: 8.08%

Q: `CN(CCO)c1nc(N)c2c(N)nc3c(c2c1C#N)CC(=O)N3Cc1cccs1` was tested. Which “hERG current change (%, negative = inhibition) at 10uM” value did it give?
A: -29.6%

Q: `CN(C)S(=O)(=O)N1CCN(c2ccc([N+](=O)[O-])cc2)CC1` was tested. Which “hERG current change (%, negative = inhibition) at 10uM” value did it give?
A: -76.7%

Q: `O=C(Cn1cc(C(F)(F)F)ccc1=O)NCc1ccc(F)cc1` was tested. Which “hERG current change (%, negative = inhibition) at 10uM” value did it give?
A: 15.6%

Q: Which “hERG current change (%, negative = inhibition) at 10uM” value does the source give for `COc1ccc(N(C(=O)c2ccco2)C(C(=O)NC2CCCC2)c2ccncc2)cc1OC` (stereo not shown) here?
A: 5.24%

Q: `COc1cc2c(cc1OC)C(C(=O)N1CCN(c3ccccc3)CC1)C(c1cccs1)N(C)C2=O` (stereo not shown) was tested. Which “hERG current change (%, negative = inhibition) at 10uM” value did it give?
A: -68.1%

Q: How did the “hERG current change (%, negative = inhibition) at 10uM” value turn out when `CS(=O)(=O)O.Cc1cccc2c1Sc1ccc(Cl)cc1CC2N1CCNCC1.O` (stereo not shown) was run?
A: 5.75%

Q: Which “hERG current change (%, negative = inhibition) at 10uM” value does the source give for `CCOc1ccc(-n2c(Cc3ccccc3)nnc2SCc2c(C)noc2C)cc1` here?
A: -74.1%

Q: Which “hERG current change (%, negative = inhibition) at 10uM” value does the source give for `CCN1CCN(S(=O)(=O)c2cccc3nsnc23)CC1` here?
A: -5.57%

Q: With `O=C1CC(N2CCN(S(=O)(=O)c3ccccc3)CC2)C(=O)N1c1ccccc1` (stereo not shown) as the compound, how does the “hERG current change (%, negative = inhibition) at 10uM” value read?
A: 1.87%

Q: With `CCOC(=O)c1cnc2c(C)c(Cl)ccc2c1N1CCN(CC)CC1.Cl` as the compound, how does the “hERG current change (%, negative = inhibition) at 10uM” value read?
A: -29.5%

Q: For `Nc1ccc(C(=O)OCC(=O)NC2CCS(=O)(=O)C2)cc1[N+](=O)[O-]` (stereo not shown), which “hERG current change (%, negative = inhibition) at 10uM” value is on record?
A: -3.78%

Q: `COc1cccc(NC(=O)c2cnc[nH]2)c1` was tested. Which “hERG current change (%, negative = inhibition) at 10uM” value did it give?
A: 25.1%

Q: How did the “hERG current change (%, negative = inhibition) at 10uM” value turn out when `COc1ccc(CN(C(=O)CN2C(=O)c3ccccc3S2(=O)=O)C(C(=O)NCC2CCCO2)c2ccco2)cc1` (stereo not shown) was run?
A: -4.57%

Q: For `Cc1ccc2nc(N3CCN(C(=O)c4cccs4)CC3)c(C#N)cc2c1`, which “hERG current change (%, negative = inhibition) at 10uM” value is on record?
A: -76.9%

Q: How did the “hERG current change (%, negative = inhibition) at 10uM” value turn out when `O=C(COC(=O)c1ccccc1F)Nc1cccnc1Cl` was run?
A: -2.16%

Q: With `COC(=O)N/N=C\c1ccc(OC/C=C/c2ccccc2)c(OC)c1` as the compound, how does the “hERG current change (%, negative = inhibition) at 10uM” value read?
A: 6.04%

Q: How did the “hERG current change (%, negative = inhibition) at 10uM” value turn out when `COc1ccccc1C(=O)Nc1ccnn1C1CCN(C2CCSCC2)CC1` was run?
A: -70.9%

Q: Which “hERG current change (%, negative = inhibition) at 10uM” value does the source give for `C/C(Cn1nc([N+](=O)[O-])cc1C)=N\NC(=O)COc1c(Cl)cc(Cl)cc1Cl` here?
A: -68%

Q: How did the “hERG current change (%, negative = inhibition) at 10uM” value turn out when `COc1ccc(N2CCN(C(c3ccc4ncccc4c3)c3nnnn3C(C)(C)C)CC2)cc1` (stereo not shown) was run?
A: -52.1%

Q: Which “hERG current change (%, negative = inhibition) at 10uM” value does the source give for `CCN1CCN(c2ccc(S(=O)(=O)N3CCCCC3)cc2NC(=O)/C=C/c2ccc(OC)c(OC)c2)CC1` here?
A: -31.4%

Q: For `O=C(COC(=O)CNC(=O)c1ccccc1F)Nc1ccc2[nH]c(=O)[nH]c2c1`, which “hERG current change (%, negative = inhibition) at 10uM” value is on record?
A: 10.2%

Q: With `Cc1ccc2nc(N3CCC(C(=O)O)CC3)nc(-c3ccccc3)c2c1` as the compound, how does the “hERG current change (%, negative = inhibition) at 10uM” value read?
A: -1.95%

Q: How did the “hERG current change (%, negative = inhibition) at 10uM” value turn out when `Cc1cccc(-c2nnc(SCC#N)n2C)c1` was run?
A: 13.2%

Q: How did the “hERG current change (%, negative = inhibition) at 10uM” value turn out when `COc1cccc(NC(=O)CCCCCN2C(=O)[C@@H]3Cc4ccccc4CN3C2=O)c1` was run?
A: -37.7%

Q: For `COc1cc2c(cc1OC)CN(c1nc(CN3CCOCC3)nc3sc4c(c13)CCC(C)C4)CC2` (stereo not shown), which “hERG current change (%, negative = inhibition) at 10uM” value is on record?
A: -67.5%

Q: For `CCOc1ccc(C(=O)CCN2CCCCCC2)cc1.Cl`, which “hERG current change (%, negative = inhibition) at 10uM” value is on record?
A: -38.4%

Q: Which “hERG current change (%, negative = inhibition) at 10uM” value does the source give for `CCCn1c2ccccc2c2nnc(SCC(=O)Nc3cc(C)on3)nc21` here?
A: -0.11%

Q: How did the “hERG current change (%, negative = inhibition) at 10uM” value turn out when `CCOc1ccc(CCNC(=O)CN(C)S(=O)(=O)c2cccc3nsnc23)cc1OCC` was run?
A: -9.79%

Q: With `CNC(=O)Nc1cc(C(F)(F)F)cc(C(F)(F)F)c1` as the compound, how does the “hERG current change (%, negative = inhibition) at 10uM” value read?
A: 14.3%

Q: `O=C(O)/C=C/c1cn(-c2ccccc2)nc1-c1ccc2c(c1)OCCO2` was tested. Which “hERG current change (%, negative = inhibition) at 10uM” value did it give?
A: 10.1%

Q: For `CC(=O)n1cc([C@@H]2C=C(C(=O)NCc3ccccc3)O[C@H](OCc3ccc(CO)cc3)C2)c2ccccc21`, which “hERG current change (%, negative = inhibition) at 10uM” value is on record?
A: -26.6%

Q: How did the “hERG current change (%, negative = inhibition) at 10uM” value turn out when `CN1CCc2c(sc(NC(=O)c3ccco3)c2C(N)=O)C1.Cl` was run?
A: -17%

Q: How did the “hERG current change (%, negative = inhibition) at 10uM” value turn out when `CC(C)(C)OC(=O)NNC(=O)NC12CC3CC(CC(C3)C1)C2` was run?
A: -4.97%

Q: `Cc1cc(Br)ccc1OCCOCCN1CCCC1.O=C(O)C(=O)O` was tested. Which “hERG current change (%, negative = inhibition) at 10uM” value did it give?
A: -60.7%

Q: `O=C(NCc1ccco1)C1CCN(c2ccc(S(=O)(=O)N3CCOCC3)cc2[N+](=O)[O-])CC1` was tested. Which “hERG current change (%, negative = inhibition) at 10uM” value did it give?
A: -70%

Q: For `COc1ccc(S(=O)(=O)Cc2ccc(C(=O)N3CCN(c4ccccn4)CC3)o2)cc1`, which “hERG current change (%, negative = inhibition) at 10uM” value is on record?
A: -27.9%

Q: With `CCOc1ccc(N=Cc2c(O)c3ccccc3oc2=O)cc1` as the compound, how does the “hERG current change (%, negative = inhibition) at 10uM” value read?
A: 3.29%

Q: `COc1ccc2nc(C)cc(Nc3ccc(C)cc3)c2c1.Cl` was tested. Which “hERG current change (%, negative = inhibition) at 10uM” value did it give?
A: -52.8%

Q: How did the “hERG current change (%, negative = inhibition) at 10uM” value turn out when `COC(=O)c1ccc(-c2nc(CN3CCC(C(=O)N4CCOCC4)CC3)c(C)o2)cc1` was run?
A: -7.65%

Q: With `Cc1cccc(NC(=S)N(C)Cc2cn(C)c3ccccc23)c1` as the compound, how does the “hERG current change (%, negative = inhibition) at 10uM” value read?
A: -7.49%

Q: For `Cc1cc(CN(C)C(=O)C2CCC(=O)N(CCc3cccc(F)c3)C2)on1` (stereo not shown), which “hERG current change (%, negative = inhibition) at 10uM” value is on record?
A: 9.94%

Q: With `CC1CCN(CCCCOc2ccccc2Br)CC1` as the compound, how does the “hERG current change (%, negative = inhibition) at 10uM” value read?
A: -48.9%

Q: Which “hERG current change (%, negative = inhibition) at 10uM” value does the source give for `O=C(NCC(O)c1ccccc1)c1cccc(S(=O)(=O)N2CCOCC2)c1` (stereo not shown) here?
A: -18.1%
